Rows were chosen to be rich in hits. Some 2.5% of all compounds tested hit in one or more screens of this group.
Pol eta inh-1 – blocks human DNA polymerase eta activity. Q9Y253. recombinant Pol eta, fluorescent DNA replication assay. Potency, µM (top dose mostly 114 µM), for the others: at the highest dose activity change, negative = inhibition, actives largely listed as inhibitors. actives 1.2% (n = 390,000). AID 588591; also: % is scaled to controls: 0 for no effect and ±100 for the full control effect
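Pol eta (10 nM) was preincubated with compounds for 15 min at room temperature, after which fluorescent replication substrate (50 nM final) was added to start the reaction. Fluorescence was read kinetically at 0 and 10 min.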
Pol beta inh – blocks human DNA polymerase beta activity | Pol beta primer extension/strand displacement, fluorescence kinetic | Potency, µM (highest dose often 114 µM), inactives show at the highest dose activity change, negative = inhibition, usual class: inhibitors | actives 1.3% (n = 340,000); also: % is scaled to controls: 0 for no effect and ±100 for the full control effect
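Values derive from four-parameter Hill fits of normalized kinetic data: reads at 0 and 10 min following addition of 50 nM substrate to 10 nM Pol beta preincubated 15 min with compound.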
POLI inh – inhibitors of human DNA polymerase iota; Pol iota fluorescent replication assay, 10 min; Potency, µM (doses to about 115 µM), for the others: at the highest dose activity, negative = inhibition, usual class: inhibitors; actives 1% (n = 390,000)
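Pol iota at 10 nM preincubated 15 min with compounds at room temperature; reaction started with fluorescent substrate, 50 nM final. Fluorescence read kinetically at 0 and 10 min; buffer-only wells as negative control.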
Pol kappa inh-1 – DNA polymerase kappa (human) inhibition. Q9UBT6. purified Pol kappa, fluorescent DNA synthesis assay, 10 min. Potency, µM (doses to about 107 µM), for inactives: top-dose activity, negative = inhibition, hits mostly inhibitors. actives 0.53% (n = 400,000). AID 588579; also: % is scaled to controls: 0 for no effect and ±100 for the full control effect
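10 nM Pol kappa preincubated 15 min at room temperature with compounds, then reaction started with substrate at 50 nM final. Fluorescence read kinetically at 0 and 10 min; buffer-only wells served as negative control.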
L3MBTL1 block – L3MBTL1 (human) inhibition; actives 0.66% (n = 230,000); Potency, µM (doses to about 57.1 µM), for inactives: at the top dose activity, negative = inhibition, hits mostly inhibitors; AlphaScreen L3MBTL1–H3K9me1 peptide binding; Q9Y468; also: % is scaled to controls: 0 for no effect and ±100 for the full control effect; nearly all actives have a fitted effect of over 60% in size
Target sequence (Q9Y468 whole entry, looked up): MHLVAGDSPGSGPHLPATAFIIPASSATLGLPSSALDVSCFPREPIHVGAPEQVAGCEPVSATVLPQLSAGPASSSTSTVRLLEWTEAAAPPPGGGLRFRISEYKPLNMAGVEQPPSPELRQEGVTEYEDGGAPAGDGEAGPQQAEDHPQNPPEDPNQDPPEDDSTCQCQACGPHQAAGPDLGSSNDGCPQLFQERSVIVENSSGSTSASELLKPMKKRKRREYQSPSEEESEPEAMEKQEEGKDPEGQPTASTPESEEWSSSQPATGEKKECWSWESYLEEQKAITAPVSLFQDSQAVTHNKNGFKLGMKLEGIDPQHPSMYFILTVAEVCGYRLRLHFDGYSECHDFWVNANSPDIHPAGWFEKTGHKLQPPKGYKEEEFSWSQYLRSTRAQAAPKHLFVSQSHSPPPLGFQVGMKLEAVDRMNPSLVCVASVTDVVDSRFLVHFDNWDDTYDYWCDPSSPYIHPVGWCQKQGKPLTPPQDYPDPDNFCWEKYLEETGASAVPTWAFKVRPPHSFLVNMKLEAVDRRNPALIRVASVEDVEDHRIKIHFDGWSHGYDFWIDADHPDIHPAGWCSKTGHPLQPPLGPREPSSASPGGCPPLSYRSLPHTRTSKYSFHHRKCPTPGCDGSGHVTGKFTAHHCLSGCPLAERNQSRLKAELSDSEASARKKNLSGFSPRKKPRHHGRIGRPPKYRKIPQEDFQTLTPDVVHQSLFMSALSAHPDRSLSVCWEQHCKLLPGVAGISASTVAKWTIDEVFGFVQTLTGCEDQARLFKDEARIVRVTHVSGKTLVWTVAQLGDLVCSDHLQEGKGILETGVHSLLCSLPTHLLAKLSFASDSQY
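Displacement of a biotinylated histone H3(1-15) peptide monomethylated at Lys9 (75 nM) from L3MBTL1 (50 nM) was measured by AlphaScreen after a 30 min room-temperature compound incubation; cefsulodin titration served as intraplate control.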
APE1 inh – APE1 (human) endonuclease inhibition; recombinant APE1, TAMRA/BHQ-2 abasic DNA cleavage fluorescence; P27695; Potency, µM (doses to about 65.8 µM), without a hit: at the highest dose activity change, negative = inhibition, usual class: inhibitors; AID 2517; actives 0.35% (n = 350,000);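 also: plate controls were vehicle for no effect and reference inhibitor for full effect; nearly all actives have a fitted effect of over 55% in size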
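Substrate: short duplex with […] THF abasic site, 5'-TAMRA and 3'-BHQ-2, 50 nM final. APE1 at 0.75 nM, preincubated 15 min RT with compound. Fluorescence increase from first to third read measured activity.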
PGK validate – blocks T. brucei phosphoglycerate kinase; actives 79% (n = 500); shares compounds with Pol kappa inh-1; AID 686980; TbPGK coupled GAPDH assay, Kinase-Glo luminescence; Potency, µM (highest dose often 57.5 µM), for the others: at the highest dose activity change, negative = inhibition, most hits filed as inhibitors; also: % is scaled to controls: 0 for no effect and ±100 for the full control effect; nearly all actives have a fitted effect of over 65% in size
POLI cherry-pick – Confirm cherry-picked inhibitors of human polymerase iota; Pol iota primer extension, TAMRA/BHQ fluorescence; Potency, µM, most hits filed as inhibitors; actives 77% (n = 1,500); shares compounds with Pol kappa inh-1
Pol kappa inh-2 – confirmation of human DNA polymerase kappa inhibitors. actives 76% (n = 920). AID 720501. Potency, µM, hits mostly inhibitors. shares compounds with Pol eta inh-1. purified Pol-kappa, fluorescent strand-displacement substrate
Pol eta inh-2 – Pol eta (human) inhibition, cherry-pick confirmation; shares compounds with Pol eta inh-1; actives 64% (n = 2,600); AID 720502; Potency, µM, usual class: inhibitors; Pol eta primer extension, TAMRA/BHQ fluorescence, 10 min
An asterisk follows results filed as active; ? = inconclusive; nt = no result given; [ ] = dose if it differs, or a comment. Calls follow the shape of the dose curve; as a rule, active = well fitted curve in the direction sought with a large enough effect; inconclusive = small, poorly fitted or top-dose-only effect, or another doubt; inactive = no such curve, though single readings can be large; an effect the other way counts as inactive or inconclusive. Potency is read from the fitted curve at half-maximal effect.

SMILES	Pol eta inh-1	Pol beta inh	POLI inh	Pol kappa inh-1	L3MBTL1 block	APE1 inh	POLI cherry-pick	Pol kappa inh-2	Pol eta inh-2	others
Cc1cccc(CNc2ncncc2-c2ccccc2Cl)c1	nt	nt	nt	8%[60.1 µM]	nt	9%	nt	nt	nt
Cc1cccc(S(=O)Cc2ccc(C(=O)NC3CCN(Cc4ccccc4)CC3)o2)c1 (configuration not stated)	-23%	-2%	?	-3%	nt	55%	nt	nt	nt
COc1ccc(/C=N/Nc2cc(C)nc(-n3nc(C)cc3C)n2)c(OC)c1	-17%	-1%	-3%	-16%	-5%	-1%	nt	nt	nt
Cc1ccsc1/C=C1\CCc2ccccc2C1=O	2%	-26%	7%	-3%	nt	8%	nt	nt	nt	PGK validate=15µM*
Cc1cccc(/C(N)=N/OC(=O)c2ccc3c(c2)OCO3)c1	-10%	-2%	-15%	-13%	17%	11%	nt	nt	nt	PGK validate=10µM*
Nc1ccc2cc3[nH]c4cc(N)ccc4c3nc2c1	4.5µM*	nt	8.9µM*	16µM*	nt	nt	19*	nt	nt
CC1=C(C(=O)Nc2cccnc2)C(c2cccc(O)c2)n2nc(SCc3ccccc3)nc2N1 (configuration not stated)	?	-18%	79µM*	-6%[60.1 µM]	nt	nt	?	nt	nt
Cc1cc(NC(=O)CSc2cn(CCNC(=O)c3ccccc3)c3ccccc23)no1	?	19%	?	11µM*	nt	-4%	8.4*	nt	11*	PGK validate=1.2µM*
O=C(O)c1ccc(Nc2nc(-c3cc4ccccc4oc3=O)cs2)cc1O	25µM*	100µM*	22µM*	56µM*	?	-7%	?	75*	67*
Cc1cc(C)c(NC(=O)Cn2c(=O)n(Cc3ccc(C(=O)NCc4ccco4)cc3)c(=O)c3sccc32)c(C)c1	?	1.1µM*	?	?	nt	nt	47*	nt	67*
CCOC(=O)N1CCC(NC(=O)c2cc3c(-c4ccc(OC)c(OC)c4)nn(C)c3s2)CC1	-7%	-3%	17%	-7%	nt	-1%	nt	nt	nt
Cc1nc2ccc(N)cc2s1	-17%	-2%	-1%	-15%	-1%	-4%	nt	nt	nt
O=C(N/C=C/c1ccco1)OCc1ccccc1	?	?	?	-43%	-12%	?	nt	nt	?
CN(Cc1ccccc1)C(=O)CSc1nnc(-c2cccc(Cl)c2)o1	nt	-26%	29%	2%	nt	nt	nt	nt	nt
O=C1C=CC(=O)c2c(O)c(N3CCN(CCOCCO)CC3)c(Br)c(O)c21	0.79µM*	nt	?	28µM*	nt	nt	2.1*	3*	7.6*
Cc1ccc(S(=O)(=O)N(C)c2ccc(C(=O)N(C)Cc3nc4ccccc4c(=O)[nH]3)cc2)cc1	-22%	nt	6%	-3%	7%	38%	nt	nt	nt
CC(C)(C)NS(=O)(=O)c1cccc(-c2nnc(SCc3ccc(C(=O)O)cc3)n2-c2ccccc2)c1	nt	nt	nt	nt	nt	50%	nt	nt	nt
